“And” between values parts separate entries of the source, which are not always exact repeats. Equal entries are not always repeated. Out of some 5,500 compounds screened, about 2,000 (36%) were called active. Not shown: some 18% with an inconclusive outcome. Cut-off read from the data, not from the text of the source: active = normalized growth mostly below about 0.91 (no sharp cut-off); inconclusive = no clear call, values can overlap the other calls; inactive = mostly above about 0.92. This is one part of the list.
Experiment: chemical genetic growth profiling, strain panel (AID 1159580);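 note: tested at 20 µM; growth read once vehicle control cultures reached saturation at 30 °C; 1 = growth at the plate median or of vehicle wells; lower values mean less growth of the strain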
Conditions: S. cerevisiae deletion strains, growth OD

Measured: normalized growth

C#CCN(C)Cc1ccccc1
inactive: locus YAL013W, strain DEP1, stronger effect = lower value 0.994 | locus YAL021C, strain ccr4, stronger effect = lower value 1.03 | locus YAL026C, strain drs2, stronger effect = lower value 1.02 | locus YAL030W, strain snc1, stronger effect = lower value 0.999 | locus YAL040C, strain CLN3, stronger effect = lower value 0.998 | locus YBL061C, strain skt5, stronger effect = lower value 0.984 | locus YBR009C, strain hhf1, stronger effect = lower value 0.982 | locus YBR021W, strain FUR4, stronger effect = lower value 1.02 | locus YBR023C, strain chs3, stronger effect = lower value 0.997 | locus YBR171W, strain sec66, stronger effect = lower value 1.04 | locus YBR229C, strain ROT2, stronger effect = lower value 1 | locus YBR231C, strain swc5, stronger effect = lower value 1.01 | locus YBR279W, strain paf1, stronger effect = lower value 0.977 | locus YCL011C, strain gbp2, stronger effect = lower value 1 | locus YCL016C, strain dcc1, stronger effect = lower value 0.962 | locus YCL029C, strain bik1, stronger effect = lower value 1.02 | locus YCL061C, strain MRC1 (second series), stronger effect = lower value 1 | locus YCL069W, strain vba3, stronger effect = lower value 1.02 | locus YCR088W, strain abp1, stronger effect = lower value 1.04 | locus YDL005C, strain med2, stronger effect = lower value 1.02 | locus YDL035C, strain GPR1, stronger effect = lower value 0.997 | locus YDL040C, strain nat1, stronger effect = lower value 1.02 | locus YDL074C, strain BRE1, stronger effect = lower value 0.991 | locus YDL101C, strain DUN1, stronger effect = lower value 1.01 | locus YDL134C, strain PPH21, stronger effect = lower value 1 | locus YDL185W, strain tfp1, stronger effect = lower value 1.01 | locus YDL192W, strain arf1, stronger effect = lower value 1.02 | locus YDR001C, strain nth1, stronger effect = lower value 1.01 | locus YDR069C, strain doa4, stronger effect = lower value 0.955 | locus YDR101C, strain arx1, stronger effect = lower value 1.02 | locus YDR137W, strain rgp1, stronger effect = lower value 0.98 | locus YDR159W, strain sac3, stronger effect = lower value 0.933 | locus YDR162C, strain NBP2, stronger effect = lower value 1 | locus YDR195W, strain ref2 0.988 | locus YDR297W, strain sur2, stronger effect = lower value 0.998 | locus YDR318W, strain mcm21, stronger effect = lower value 1.03 | locus YDR334W, strain swr1, stronger effect = lower value 1.02 | locus YDR335W, strain msn5, stronger effect = lower value 0.996 | locus YDR363W, strain ESC2, stronger effect = lower value 0.949 | locus YDR388W, stronger effect = lower value 1.02 | locus YDR392W, strain spt3, stronger effect = lower value 0.958 | locus YDR502C, strain sam2, stronger effect = lower value 1.01 | locus YEL003W, strain gim4, stronger effect = lower value 1.04 | locus YEL037C, strain rad23, stronger effect = lower value 1.03 | locus YEL061C, strain CIN8 (second series), stronger effect = lower value 1.02 | locus YEL061C, strain CIN8, stronger effect = lower value 0.99 | locus YER002W, strain NOP16, stronger effect = lower value 1.02 | locus YER015W, strain faa2, stronger effect = lower value 1 | locus YER016W, strain bim1, stronger effect = lower value 0.979 | locus YER110C, stronger effect = lower value 1.01 | locus YER111C, strain swi4, stronger effect = lower value 1.01 | locus YER155C, strain BEM2 (second series), stronger effect = lower value 1.01 | locus YER155C, strain BEM2, stronger effect = lower value 1 | locus YER167W, strain BCK2, stronger effect = lower value 1 | locus YFR010W, strain ubp6, stronger effect = lower value 1.04 | locus YGL078C, strain dbp3, stronger effect = lower value 1.01 | locus YGL086W, strain mad1, stronger effect = lower value 0.998 | locus YGL167C, strain pmr1, stronger effect = lower value 0.987 | locus YGL173C, strain kem1, stronger effect = lower value 1.05 | locus YGL227W, strain vid30, stronger effect = lower value 1.01 | locus YGL240W, strain doc1, stronger effect = lower value 0.977 | locus YGL248W, strain PDE1, stronger effect = lower value 1 | locus YGL253W, strain hxk2, stronger effect = lower value 1.02 | locus YGR078C, strain PAC10, stronger effect = lower value 0.995 | locus YGR135W, strain pre9, stronger effect = lower value 1.02 | locus YGR252W, strain gcn5, stronger effect = lower value 0.965 | locus YHR013C, strain ard1, stronger effect = lower value 1 | locus YHR027C, strain rpn1, stronger effect = lower value 1.02 | locus YHR030C, strain SLT2, stronger effect = lower value 0.992 and 0.966 | locus YHR079C, strain IRE1 (second series), stronger effect = lower value 1.03 | locus YHR079C, strain IRE1, stronger effect = lower value 0.927 | locus YHR094C, strain hxt1, stronger effect = lower value 1.02 | locus YHR129C, strain ARP1, stronger effect = lower value 0.996 | locus YHR142W, strain chs7, stronger effect = lower value 1.06 | locus YHR200W, strain rpn10, stronger effect = lower value 1.01 | locus YIL066C, strain RNR3, stronger effect = lower value 0.992 | locus YIL073C, strain SPO22, stronger effect = lower value 1.06 | locus YIL125W, strain kgd1, stronger effect = lower value 1.01 | locus YIR030C, strain dcg1, stronger effect = lower value 1.01 | locus YJL092W, strain hpr5, stronger effect = lower value 1.02 | locus YJL095W, strain BCK1 (second series), stronger effect = lower value 1.01 | locus YJL095W, strain BCK1, stronger effect = lower value 0.99 and 0.98 | locus YJL115W, strain asf1, stronger effect = lower value 1.01 | locus YJL129C, strain trk1, stronger effect = lower value 1.03 | locus YJL134W, strain LCB3, stronger effect = lower value 1 | locus YJL154C, strain vps35, stronger effect = lower value 1.01 | locus YJL164C, strain tpk1, stronger effect = lower value 1.01 | locus YJL166W, strain qcr8, stronger effect = lower value 1.03 | locus YJL168C, strain set2, stronger effect = lower value 1.01 | locus YJL187C, strain SWE1 (second series), stronger effect = lower value 1 | locus YJL187C, strain SWE1, stronger effect = lower value 1.01 | locus YJR043C, strain POL32, stronger effect = lower value 0.997 | locus YJR066W, strain TOR1, stronger effect = lower value 0.936

Source: PubChem BioAssay AID1159580 (chemical genetic matrix, 2015)
